Measured values: the supplement of paper PMC10105736
A number with no mark means an inactive call.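 How the source made its calls: active = MAPPIT score above the 99th percentile of random reference set scores in the same batch; inactive = at or below it.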

Columns and labels:
Assay in all cases: MAPPIT interaction score (arbitrary units); higher = stronger binary interaction signal, active = hit call of the paper
htl = details: MAPPIT configuration: N-N; pair source set: RRS
gukh = details: MAPPIT configuration: N-C; pair source set: Lit-BM-16
mRpL39 = details: MAPPIT configuration: N-N; pair source set: DPIM
hid = details: pair source set: RRS
jvl = details: pair source set: RRS
kappaB-Ras = details: MAPPIT configuration: N-N; pair source set: DPIM
isoQC = details: MAPPIT configuration: N-N; pair source set: DPIM
gus = details: MAPPIT configuration: N-N; pair source set: Finley_Y2H
ix = details: pair source set: Lit-BM-16
l(3)neo38 = details: MAPPIT configuration: N-N; pair source set: Lit-BS-16
ihog = details: pair source set: Lit-BM-16
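Further: HEK293T cells with Epo stimulation, STAT-responsive firefly luciferase reporter, fold induction versus unstimulated cells divided by the larger fold induction of two negative controls lacking either bait or prey.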

B1: Uba5 (protein)
chain: MSHAIDELQAIIADLKTELETEPKSSGGVASNSRLARDRIDRMSAEVVDSNPYSRLMALQRMNIVKDYERIRYKAVAIVGVGGVGSVTADMLTRCGIGKLILFDYDKVELANMNRLFFTPDQAGLSKVAAAAATLSFINPDVEIETHNYNITTVENFDRFLDTISQGGRIAGQPVDLVLSCVDNFEARMAINAACNERNLNWFESGVSENAVSGHIQFIRPGDTACFACAPPLVVAENIDEKTLKREGVCAASLPTTMGITAGFLVQNALKYLLNFGEVSDYLGYNALSDFFPKMTLKPNPQCDDRNCLVRQKEFQARPKPVLIEEKAVSEEPLHATNEWGIELVAEDAPESNTTPAETPVMGEGLRLAYEAPEKSSETSEETVSAATADETSLEDLMAQMKSM
htl
  MAPPIT interaction score: 0.0658

B2: dlg1 (protein)
chain: MPVKKQEAHRALELLEDYHARLSEPQDRALRIAIERVIRIFKSRLFQALLDIQEFYELTLLDDSKSIQQKTAETLQIATKWEKDGQAVKIADFIKSSNLNRNCAYEFNNDASSNQTNQSALNQNPIANNVSAQAQAEALSRTFKSELEEILNQRMRIESDTENAKEPTVEQQQKQQQAQQRSSRSPQQQNPQQQQGSKSRSGSQTVNGDDSWLYEDIQLERGNSGLGFSIAGGTDNPHIGTDTSIYITKLISGGAAAADGRLSINDIIVSVNDVSVVDVPHASAVDALKKAGNVVKLHVKRKRGTATTPAAGSAAGDARDSAASGPKVIEIDLVKGGKGLGFSIAGGIGNQHIPGDNGIYVTKLMDGGAAQVDGRLSIGDKLIAVRTNGSEKNLENVTHELAVATLKSITDKVTLIIGKTQHLTTSASGGGGGGLSSGQQLSQSQSQLATSQSQSQVHQQQHATPMVNSQSTEPGSRYASTNVLAAVPPGTPRAVSTEDITREPRTITIQKGPQGLGFNIVGGEDGQGIYVSFILAGGPADLGSELKRGDQLLSVNNVNLTHATHEEAAQALKTSGGVVTLLAQYRPEEYNRFEARIQELKQQAALGAGGSGTLLRTTQKRSLYVRALFDYDPNRDDGLPSRGLPFKHGDILHVTNASDDEWWQARRVLGDNEDEQIGIVPSKRRWERKMRARDRSVKFQGHAAANNNLDKQSTLDRKKKNFTFSRKFPFMKSRDEKNEDGSDQEPFMLCYTQDDANAEGASEENVLSYEAVQRLSINYTRPVIILGPLKDRINDDLISEYPDKFGSCVPHTTRPKREYEVDGRDYHFVSSREQMERDIQNHLFIEAGQYNDNLYGTSVASVREVAEKGKHCILDVSGNAIKRLQVAQLYPVAVFIKPKSVDSVMEMNRRMTEEQAKKTYERAIKMEQEFGEYFTGVVQGDTIEEIYSKVKSMIWSQSGPTIWVPSKESL
gukh
  MAPPIT interaction score: 1.68
mRpL39
  MAPPIT interaction score: 0.743

B3: sesB (protein)
chain: MGNISASITSQSKMGKDFDAVGFVKDFAAGGISAAVSKTAVAPIERVKLLLQVQHISKQISPDKQYKGMVDCFIRIPKEQGFSSFWRGNLANVIRYFPTQALNFAFKDKYKQVFLGGVDKNTQFWRYFAGNLASGGAAGATSLCFVYPLDFARTRLAADTGKGGQREFTGLGNCLTKIFKSDGIVGLYRGFGVSVQGIIIYRAAYFGFYDTARGMLPDPKNTPIYISWAIAQVVTTVAGIVSYPFDTVRRRMMMQSGRKATEVIYKNTLHCWATIAKQEGTGAFFKGAFSNILRGTGGAFVLVLYDEIKKVL
hid; MAPPIT configuration: N-C
  MAPPIT interaction score: 0.0222
hid; MAPPIT configuration: N-N
  MAPPIT interaction score: -0.106

B4: TH1 (protein)
chain: MEVEYDDSGWQGRAKGQTNPEETLEDNPQKTIQECLEKFLTPDYIMEPGIFTQLKRYFQSGGSPEEVISMLSENYKAVAQMANLLAEWLILAGVKVTEVQAMVENHLKEMILKSFDPKKADTIFTEEGETPDWLTEMIDHYTWRSLIYRLAEEYPDCLMLNFTIKLISDAGFQSEITSISTAAQQIEVFSRVLKTSIVKFLNNPDDVHGAIQECARMVCHGQHTYVYSQVLIQVLSQEQKGGFNMKRLSQEIIKYALQNNQNVTPITMALNGSAVYPQACQALTSMLTRNTLNPADITVLFRNYSGSDPPPIDLIRNPQFLELLVDALFRSGVKINPEHKPKYMFLLAYASAVIDQPAKKRPMTERMLNKEELKSTIQAIEKAHTICNVDQGSTELIAELQTLYNCIKYPVVGVGVIRWIENVVMEPSYFKLSTDSCPTHLAVLDEVAAVHPTLQQQILFLLIRLFESKQDELEILVQLEMKKMILDRMVNLLTRGCVVPVLRYIKQCCAIEDTDISLIRYFVTEVLETITHPYSPEFVQLFLPMVENEEITGTMRGEGDNDPVSEFIVHCKAHYTTV
jvl; MAPPIT configuration: N-C
  MAPPIT interaction score: 0.00492
jvl; MAPPIT configuration: N-N
  MAPPIT interaction score: -0.0162

B5: Cp1 (protein)
chain: MNHLGVFETRFRPRTRHKSQRAQLIPEQITMRTAVLLPLLALLAVAQAVSFADVVMEEWHTFKLEHRKNYQDETEERFRLKIFNENKHKIAKHNQRFAEGKVSFKLAVNKYADLLHHEFRQLMNGFNYTLHKQLRAADESFKGVTFISPAHVTLPKSVDWRTKGAVTAVKDQGHCGSCWAFSSTGALEGQHFRKSGVLVSLSEQNLVDCSTKYGNNGCNGGLMDNAFRYIKDNGGIDTEKSYPYEAIDDSCHFNKGTVGATDRGFTDIPQGDEKKMAEAVATVGPVSVAIDASHESFQFYSEGVYNEPQCDAQNLDHGVLVVGFGTDESGEDYWLVKNSWGTTWGDKGFIKMLRNKENQCGIASASSYPLV
kappaB-Ras
  MAPPIT interaction score: 0.259

B6: fd59A (protein)
chain: MHTSTDPMHTLHDSVSLSPPLIKSSRGGSSIGNGIGCSASSRTAAADAMSMGCDDSDIEPSSMGGSGAAGGNGDGSGSSGGPLVKPPYSYIALITMAILQSPHKKLTLSGICDFIMSRFPYYKDKFPAWQNSIRHNLSLNDCFIKVPREPGNPGKGNFWTLDPLAEDMFDNGSFLRRRKRYKRAPTMQRFSFPAVFGTLSPFWIRKPVPLVPVHFNVPNFNGSREFDVVHNPADVFDSALRADKKFNFFANAEASFYQGSQSGDKFDRLPFMNRGRGADVLDALPHSSGSGGGVGGGSESSRGSKYKSPYAFDVATVASAAGIPGHRDYAERLSAGGGYMDLNVYNDDADTEADAEAEGDDDSCEDKIDVESGNEQEDSHISDSVDSACTNRLDAPPEALIFEASAEASDSSPRRRFDSEPLVLRTSKQSSAKDFRIETLIGHHLHRGGSQEETSD
isoQC
  MAPPIT interaction score: 0.602

B7: Sirt2 (protein)
chain: MDKVRRFFANTLHLGGSSDAKEEVKVEKVIPDLSFDGFAEHWRVHGFRKIVTMVGAGISTSAGIPDFRSPGSGLYSNLKKYELPHPTAIFDLDYFEKNPAPFFALAKELYPGSFIPTPAHYFIRLLNDKGLLQRHYTQNIDTLDRLTGLPEDKIIEAHGSFHTNHCIKCRKEYDMDWMKAEIFADRLPKCQKCQGVVKPDIVFFGENLPKRFYSSPEEDFQDCDLLIIMGTSLEVQPFASLVWRPGPRCIRLLINRDAVGQASCVLFMDPNTRSLLFDKPNNTRDVAFLGDCDAGVMALAKALGWDQELQQLITSERKKLSGSQNSEELQQGKEKPQSDPDKMTSGDRDKKDASL
gus
  MAPPIT interaction score: -0.0617

B8: MED8 (protein)
chain: MQRDEKLFELTLDTVLQRLNDLKLAVLSMIQKLELEYETINWPTFLDNFAIISSHLTGLTKILAKEQCPPLRNRTVLPLLVSMDRDDTLINITEGRVPVFSHDIVPDYLRTRPDPITEQKMLQNEQKAANLTNDAAMKQVTQYNKVVSHVLDMVSKAREEWEIESSSRTGIQQTSSMADTQLLVAAVGMGKGLKLTNYGPGPGMMVPPSIRAPSPMGGPAMSPGNVQQQLGKAPSAVKTNIKSANQVHPFSR
ix; MAPPIT configuration: N-C
  MAPPIT interaction score: 3.01
ix; MAPPIT configuration: N-N
  MAPPIT interaction score: 2.19

B9: Pdk1 (protein)
chain: MKCKSWSNKINNYVVRKIKSIKINGTQQQLQLPGSGASGIAAAAVITVASDCGENCSSNGTEHQQHFNIATTTATSATEATMPAMAKEKASATVSLGESNFRDINLKDLAVVVEAASRLHHQQNVCGCGAVSSTENNNNSRYGSSKYLTNGHTSPLAAAVASNSSSVATTPHCRMLHNCSLQQYQNDIRQQTEILDMLRQQHQQGYQSQQQQQQPQQQQEQQQQQEQSQQQQQLQNPAPRRSPNDFIFGRYIGEGSYSIVYLAVDIHSRREYAIKVCEKRLILRERKQDYIKREREVMHQMTNVPGFVNLSCTFQDQRSLYFVMTYARKGDMLPYINRVGSFDVACTRHYAAELLLACEHMHRRNVVHRDLKPENILLDEDMHTLIADFGSAKVMTAHERALATEHCSEQRRSNSDEDDEDSDRLENEDEDFYDRDSEELDDGDDEQQQEEMDSPRHRQRRYNRHRKASFVGTAQYVSPEVLQNGPITPAADLWALGCIVYQMIAGLPPFRGSNDYVIFKEILDCAVDFPQGFDKDAEDLVRKLLRVDPRDRLGAQDEFGYYESIRAHPFFAGIDWQTLRQQTPPPIYPYLPGVSQDEDFRSSYTVPGDLEPGLDERQISRLLSAELGVGSSVAMPVKRSTAKNSFDLNDAEKLQRLEQQKTDKWHVFADGEVILKKGFVNKRKGLFARKRMLLLTTGPRLIYIDPVQMIKKGEIPWSPDLRAEYKNFKIFFVHTPNRTYYLDDPEGYAIHWSEAIENMRKLAYGDPSSTSAVSCSSGSSNSLAVISNSSAASSSNSPTVKRSSPVNAPQASTASDNRTLGSTRTGTSPSKKTASK
l(3)neo38
  MAPPIT interaction score: 1.81

B10: ihog (protein)
chain: MTLLTSSLLLFSLLTSRLEAIPVLEKSPAHPAHSAHPAHPAHPAHPAHPSPGVRILRAPESLVAPLGDEVVLECETSLQPERFEWSHRSSRSPGAGFKYLKTGTAKANVSQEAAISRLRVLVRPDTLGEYRCVGWFGPLVVTSTIARLELASTSLVDAQESESPLQWRVSAGNSVLWSCGQQVQSNPSASWSYYRNGVEIKPEFIGTNGNLFLSNVSSESSGSYSCQATNPASGERIQLPGSLQLQVTPEQRSESKSPHLLRGQPSSQEITIREGSSLLLLCPGVGSPPPTVVWSSPDVVGAVKNKRSKVFGHALEISNTRVNDAGTYICFQDNGVRPALEHYIKVHVEQPPQIVRPPWADLTNEGDRLKLECKATGVPTPEIYWLLNGHSSIDDSEAELSNNFLILHSVLKRHAGYVQCFARNRLGEHSAGTLLQVNPKQIQEPRESGGTHRPKPNQGSRQKQMYPPTPPNVTRLSDESVMLRWMVPRNDGLPIVIFKVQYRMVGKRKNWQTTNDNIPYGKPKWNSELGKSFTASVTDLKPQHTYRFRILAVYSNNDNKESNTSAKFYLQPGAALDPMPVPELLEIEEYSETAVVLHWSLASDADEHLITGYYAYYRPSSSAGEYFKATIEGAHARSFKIAPLETATMYEFKLQSFSAASASEFSALKQGRTQRPKTSTTEEPTLQMGDRDTTTPSHNETFNMSPMLTGTIGGGAVLILLLISTCFCVCRRRNSRSRGNNPNKPRMAELRDDFVPLGNCSPTKQRQRTRHIHITLNPLAQQQQQALEEKNDTDQDAPYYQRPSSYDYDPTLRRMSSSSLRRSQRTLERAGGSNGSNNGNNNNLNQSAEAGSIENPGKPGRVLMKRPRLSSRSENLSSGSLNSVGV
ihog; MAPPIT configuration: N-C
  MAPPIT interaction score: -0.576
ihog; MAPPIT configuration: N-N
  MAPPIT interaction score: -0.268
